# Many of the other results were omitted from the sample, so hits are more common in it than they were.
# PNC inhibitor: High Content Assay for Compounds that inhibit the Assembly of the Perinucleolar Compartment | activity change (PNC), negative = inhibition, % at 10 µM | PC3M PTB-GFP, PNC prevalence imaging, 16 h; hits give low values | actives 3.1% (n = 140,000);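 active = readout at or below -70, meaning at least 70% loss of cells showing the perinucleolar compartment, a nuclear body marking cancer cells; inconclusive = readout between -30 and a set limit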;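 note: plate controls were DMSO wells for no effect and camptothecin positive control wells for full effect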
#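 Compounds are pinned in duplicate onto adhered PC3M cells stably expressing GFP-tagged PTB and incubated 16 h at 37 C. Cells are then fixed, nuclei stained with Hoechst, and PNC-positive cells counted.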
# IMPase inh: qHTS Assay for Identifying the Cell-Membrane Permeable IMPase Inhibitors; CHO-M1 cells, IP1 accumulation, HTRF TR-FRET ratio; AID 901, 2007; inhibition (IP1 accumulation), % at 46.1 µM; 120,000 tested, under 10 active; active = well fitted curve in the direction sought with a large enough effect in the signal ratio, not every such curve was filed as active; inconclusive = small, poorly fitted or top-dose-only effect, or a change in a side signal; inactive = no such curve, though single readings can be large or run the other way; the % refers to the signal ratio;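 note: cells stimulated with carbachol in lithium chloride buffer; plate controls were DMSO basal wells for no effect and reference inhibitor wells for full effect; higher means more IMPase inhibition seen as more IP1 and lower FRET ratio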
# Target sequence (P97697 whole entry, looked up): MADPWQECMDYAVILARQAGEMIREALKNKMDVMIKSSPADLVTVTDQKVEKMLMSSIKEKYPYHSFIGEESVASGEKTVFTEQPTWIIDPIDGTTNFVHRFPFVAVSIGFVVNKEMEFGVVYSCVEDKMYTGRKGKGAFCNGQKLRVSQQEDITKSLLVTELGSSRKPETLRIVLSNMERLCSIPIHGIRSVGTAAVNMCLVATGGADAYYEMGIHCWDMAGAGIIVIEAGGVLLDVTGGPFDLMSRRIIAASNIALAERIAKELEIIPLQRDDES
#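 Seeded CHO-M1 cells were dosed with compound at up to 46 uM, stimulated with carbachol for 30 min, then lysed in IP-One detection reagents. Higher IP1 lowers the TR-FRET signal.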
# ALOX12 inhib: qHTS Assay for Inhibitors of 12-hLO (12-human lipoxygenase). Polyunsaturated fatty acid lipoxygenase ALOX12 (Homo sapiens), P18054. purified 12-hLO, xylenol orange hydroperoxide absorbance. Potency, µM (highest dose often 57.1 µM), inactives show top-dose activity change, negative = inhibition, hits mostly inhibitors. actives 0.12% (n = 150,000); note: potency is the fitted concentration of half-maximal effect; nearly all actives have a fitted effect of over 55% in size
#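 Hydroperoxide output read as Fe(III)-xylenol orange absorbance, 573-to-405 nm ratio, after 30 min reaction with 40 uM arachidonic acid. Enzyme: 150 nM purified human 12hLO, 15 min compound preincubation; 25 mM Hepes pH 7.0, room temperature.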
# IMPase Li inh: qHTS Assay for Identifying the Cell-Membrane Permeable IMPase Inhibitors: Potentiation with Lithium | CHO-M1 cells, IP1 TR-FRET (IP-One), carbachol + lithium | Potency, µM (highest dose often 59.4 µM), for the others: at the highest dose activity, negative = IMPase inhibition, most hits filed as inhibitors | actives 0.35% (n = 210,000);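 note: IP1 builds up when IMPase is blocked and the TR-FRET signal falls; potency is the fitted concentration of half-maximal effect; plate controls were basal vehicle for no effect and high inhibitor control for full effect; nearly all actives have a fitted effect of over 50% in size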
#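 Lithium-sensitised IP1 accumulation assay; M1-expressing CHO cells treated 30 min at 37C with compound. Competitive antibody detection by time-resolved FRET followed a 10 min room-temperature lysis step.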
# Starred values were filed as active, the others as inactive; u = inconclusive; x = no result shown; [ ] = remark or other dose. Unless noted, calls come from the whole dose curve; as a rule, active = well fitted curve in the direction sought with a large enough effect; inconclusive = small, poorly fitted or top-dose-only effect, or another doubt; inactive = no such curve, though single readings can be large; an effect the other way counts as inactive or inconclusive. Unless noted, % is set by controls: 0 for no effect and ±100 for the full control effect.
SMILES,PNC inhibitor,IMPase inh,ALOX12 inhib,IMPase Li inh
Cc1cc([N+](=O)[O-])cnc1N1CCOCC1,-114*,x,-2%,-4%
C/C(=N/NC(=O)c1cccc(C)c1)c1c(O)cc(C)oc1=O,-100*,-6,-3%,11%
CCOC(=O)c1c(NC(=O)C2C3C=CC(CC3)C2C(=O)O)sc(C)c1C (stereo unspecified),55,x,-5%,-7%
CCOC(=O)c1ccc(N(CC(=O)NC2CCCC2)C(=O)CNC(=O)c2ccco2)cc1,-85*,-3,0%,19%[38.3 µM]
CN(C)CCNc1c2c(nc3nnnn13)CCCC2,x,x,x,10%
Oc1ccccc1/C=N/Nc1nccnc1Cl,-88*,-1,-18%,37%[38.3 µM]
COc1ccc(N2C(=O)CC(N(C)CCc3ccc(OC)c(OC)c3)C2=O)cc1 (stereo unspecified),x,x,x,15%
CC(NS(=O)(=O)c1ccc(CCC(=O)NCC2CCCO2)cc1)c1ccccc1 (stereo unspecified),12,-2,18%,1%
CC(C)(C)C(=O)CNS(=O)(=O)c1ccc(S(=O)(=O)NC2CCCC2)cc1,-82*,-5,1%,-1%
COc1ccc(CCNC(=O)C2CCN(S(=O)(=O)c3ccc(Cl)cc3)CC2)cc1OC,-100*,-10,-1%,6%
CCOC(=O)c1c(NC(=O)CSc2nnc(-c3cccnc3)o2)sc2c1CCC2,-100*,-11,1%,13%
CCCCCn1c(CN2CCN(CCO)CC2)nc2c1c(=O)n(C)c(=O)n2C,6,-3,2%,19%[38.3 µM]
Cc1cc(C)nc(SCC(=O)c2ccc(O)cc2O)n1,-92*,1,1%,-4%[38.3 µM]
Cc1ccc(S(=O)(=O)N2CC=C(c3ccc(F)cc3)CC2)cc1,-80*,1,2%,3%
COc1ccc(CSc2nncn2N)cc1[N+](=O)[O-],-89*,x,0%,-7%
Cc1ccc(CNC(=O)CSc2nc3ccsc3c(=O)n2Cc2ccccn2)cc1,x,x,x,6%
O=C(NCc1cccs1)C(=O)NCC1OCCCN1S(=O)(=O)c1ccccc1 (stereo unspecified),-90*,x,-2%,-13%
C=C1C(=O)OC2CC1C(OC(C)=O)CC(C)=CCCC(C)=CCC[C@@]2(C)O (stereo partly specified),x,x,0%,15%
Cc1ccc(SCCNC(=S)Nc2ccccc2)cc1,16,-2,u,1%[38.3 µM]
O=C(O)c1cc(C(=O)O)nc(C(=O)O)c1,x,x,-2%[11.4 µM],-2%
Brc1cc(Br)c2nc(-c3cccs3)ccc2c1,18,u,-4%,10µM*
Cc1cc(C(=O)COc2ccccc2Cl)c(C)n1-c1ccc2c(c1)OCO2,-106*,x,-5%,18%
CCN(CC)c1ccc2cc(-c3nnc(-c4ccccc4)o3)c(=O)oc2c1,-100*,0,1%,-5%
Cc1ccc(S(=O)(=O)CC(=O)N2CCOCC2)cc1,x,x,x,0%
O=C(CN1CCN(c2ccccn2)CC1)N1c2ccccc2Sc2ccc(C(F)(F)F)cc21,-114*,24,u,24%[38.3 µM]
SMILES,PNC inhibitor,IMPase inh,ALOX12 inhib,IMPase Li inh
CCCCCNC(=O)c1c[nH]c2ccc(S(=O)(=O)N3CCC4(CC3)OCCO4)cc2c1=O,-113*,x,-1%,-1%
O=Cc1sc(N2CCOCC2)nc1-c1ccccc1,x,x,x,14µM*
CCN(Cc1ccccc1)S(=O)(=O)c1cc(C(=O)NCCCN(C)C)ccc1OC,x,x,x,18%
COC(=O)C(C(=O)OC)c1ccc(NC(=O)c2cccc(Cl)c2)cc1,x,x,x,2%
Cc1ccc(S(=O)(=O)N2CCC(C(=O)O)(c3ccccc3)CC2)cc1,x,x,1%[11.4 µM],0%
COc1cc(NC(=O)c2cc3c(=O)n(C)c4ccccc4c3n2C)cc(OC)c1OC,24,u,2%,3.5µM*
CCN(CC)S(=O)(=O)c1ccc(C2=NOC3(C2)N(C)c2ccccc2C3(C)C)cc1 (stereo unspecified),-106*,x,2%,7%
COC(=O)c1cccc(Oc2nc3c(c(=O)n(C)c(=O)n3C)n2C(C)C)c1,-97*,-10,5%,u
COc1ccc(NC(=O)c2csc(Cc3ccc(Cl)cc3)n2)cc1,x,x,x,10%
c1cnc2ccc(C(c3nnnn3C3CCCC3)N3CCN4CCCC4C3)cc2c1 (stereo unspecified),65,7,3%,-11%[38.3 µM]
CN(c1cccc(Cl)c1)S(=O)(=O)c1cccc(C(=O)NC2=NCCS2)c1,58,-2,-5%,3%[38.3 µM]
CCC(=O)c1ccc(OCC(O)Cn2nnc3ccccc32)cc1 (stereo unspecified),x,x,x,-4%
Cc1cccc(N2CC(C(=O)OCC(=O)c3ccc(OC(=O)c4cccs4)cc3)CC2=O)c1C (stereo unspecified),-83*,-4,-1%,3%[38.3 µM]
Cc1cnc(C(=O)Nc2nnc(SCc3c(Cl)cccc3Cl)s2)cn1,-15,x,-1%,2%
Cc1ccc(OC(C)C)c(CN(CCO)CCO)c1,-91*,5,-1%,-6%[38.3 µM]
COc1ccc(-c2cc(N)n(S(=O)(=O)c3ccc(C)cc3)n2)c(OC)c1,-91*,7,-28%,5%[38.3 µM]
O=C1C(Cl)=C(N2CCCCC2)C(=O)N1Cc1ccccc1,-104*,x,-4%,17%
COc1ccc(OC)c(NS(=O)(=O)c2ccc(NC(=O)C3COc4ccccc4O3)cc2)c1 (stereo unspecified),-27,-2,-2%,39%[38.3 µM]
CC(=O)Nc1ccc(NC(=S)NC(=O)/C=C/c2ccc(Cl)cc2)cc1,x,x,x,-3%
CCC(CC)C(=O)Nc1cccc(C(=O)NCCc2ccc(S(N)(=O)=O)cc2)c1,-101*,-7,2%,9%[38.3 µM]
COCCn1c(C)cc(/C=C2/NC(=O)N(c3ccc(Cl)cc3)C2=O)c1C,-114*,x,-1%,-5%
C#CCn1c(=NC(=O)c2ccc(Br)s2)sc2cc(NC(C)=O)ccc21,5,x,0%,u
O=C(O)[C@H]1O[C@H]1C(=O)O,x,x,-2%[11.4 µM],-3%
C=CCN=C(C)C1=C(O)CCC1=O,55,3,-1%,19%[38.3 µM]
CCCCCCCCCCCCC/C=C/[C@@H](O)[C@H](CO)NC(C)=O,x,x,x,-4%
SMILES,PNC inhibitor,IMPase inh,ALOX12 inhib,IMPase Li inh
COc1cc(O)c2c(O)c3c(c4c2c1[C@@]1(C4)C(C)=CCCC1(C)C)[C@H](O)[C@@]1(O)CC(=O)C(C(N)=O)=C(O)[C@]1(O)C3=O,x,x,-28%[11.4 µM],-3%
CC(=O)/C(=C\c1ccccc1F)C(=O)c1ccccc1,x,x,-6%[11.4 µM],6%
CN(CC(=O)O)CC(=O)O,x,x,1%[11.4 µM],6%
Cc1ccc(-n2c(=O)[nH]c3c(oc4ccccc43)c2=O)cc1,x,x,x,-5%
CCOC(=O)C1CCN(c2c(N3CCN(Cc4ccccc4)CC3)c(=O)c2=O)CC1,u,-4,7%,-7%[38.3 µM]
COc1ccc([C@@H](C)c2cc3c(cc2O)OCO3)cc1,x,x,-13%[11.4 µM],2%
Cc1c(Cl)cccc1NC(=S)NCc1ccccc1Cl,12,x,10µM*,16%
COc1ccc(CC(=O)Nc2ccc(-c3noc(-c4ccc(Cl)cc4)n3)cc2)cc1,63,-15,1%,3%
COc1ccc(NC(=O)CSc2nc3ccccc3c(=O)n2CCNC(C)=O)cc1,14,1,-3%,6%[38.3 µM]
